In PubChem BioAssay AID504710 (Sanford-Burnham Center for Chemical Genomics, 2011):
Values without a mark were called inactive. Activity calls are given as the source filed them.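 Rule for the calls: active = inhibition reaching about 16% in any single replicate (limit read from the data); inactive = the rest.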

Target: Hexokinase HKDC1 (Homo sapiens) (UniProt Q2TB90)
Assay: compounds lowering human HKDC1 activity – biochemical, single concentration, confirmation (AID 504710)
Conditions: recombinant HKDC1, G6PDH/diaphorase/resazurin fluorescence; at 20 µM; active compounds read high

Chain of Hexokinase HKDC1 (Homo sapiens) (Q2TB90 whole entry, looked up): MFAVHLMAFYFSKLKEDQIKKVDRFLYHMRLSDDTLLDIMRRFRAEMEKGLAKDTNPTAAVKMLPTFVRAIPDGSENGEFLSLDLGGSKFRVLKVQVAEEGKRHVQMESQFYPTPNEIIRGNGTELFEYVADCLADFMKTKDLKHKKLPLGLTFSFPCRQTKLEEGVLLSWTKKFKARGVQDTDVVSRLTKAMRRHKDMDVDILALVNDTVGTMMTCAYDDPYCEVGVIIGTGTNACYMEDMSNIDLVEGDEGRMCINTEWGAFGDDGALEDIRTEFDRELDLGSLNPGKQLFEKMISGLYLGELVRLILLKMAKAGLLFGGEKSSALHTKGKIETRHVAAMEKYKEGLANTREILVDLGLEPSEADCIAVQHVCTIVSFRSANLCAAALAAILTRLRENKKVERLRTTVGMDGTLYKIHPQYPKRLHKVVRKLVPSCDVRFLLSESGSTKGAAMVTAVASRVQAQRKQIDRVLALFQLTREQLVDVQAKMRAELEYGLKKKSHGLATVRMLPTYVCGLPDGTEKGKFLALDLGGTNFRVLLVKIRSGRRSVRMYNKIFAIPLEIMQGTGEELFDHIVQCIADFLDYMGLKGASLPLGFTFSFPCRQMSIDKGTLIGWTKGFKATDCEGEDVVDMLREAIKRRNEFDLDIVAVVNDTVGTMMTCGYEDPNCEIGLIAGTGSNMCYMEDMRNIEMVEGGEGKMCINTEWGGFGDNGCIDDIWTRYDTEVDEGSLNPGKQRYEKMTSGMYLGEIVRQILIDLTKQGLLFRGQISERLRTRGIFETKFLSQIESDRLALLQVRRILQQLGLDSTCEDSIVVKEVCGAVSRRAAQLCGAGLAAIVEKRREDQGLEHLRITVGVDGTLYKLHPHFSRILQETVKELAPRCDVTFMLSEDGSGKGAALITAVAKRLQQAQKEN

SMILES | inhibition
CCCCNC(=O)c1sc(=S)n2c1[nH]c(=O)c1ccc(C(=O)NCCc3ccc(OC)c(OC)c3)cc12 | 49.8% (active)
CC(=NNC(=S)N1CC2CCC(CC2)C1)c1cccc(C)n1 | -51.9%
Cc1ccc(N=C2C(=S)N(c3ccc(C)cc3)C(=N)N2/N=C/c2ccc(Cl)cc2)cc1 | -45.3%
Cc1ccc(C)c(-n2c3nc(=O)[nH]c(=O)c-3cc3cc([N+](=O)[O-])ccc32)c1 | 39.2% (active)
O=S(=O)(Nc1ccc(O)c2ccccc12)c1cccs1 | 30.6% (active)
CC(C)c1ccc(S(=O)(=O)/N=C2/C=C(Sc3ncn[nH]3)C(=O)c3ccccc32)cc1 | 60.8% (active)
CC(=NNC(=S)N1CC2CCC(CC2)C1)c1ccncn1 | -61.4%
O=C(/C=C/c1cccs1)Nc1scc(-c2ccccc2)c1C(=O)O | 58.2% (active)
Cc1cc(C(F)F)n2ncc(C(=O)NCCc3ccc(Cl)cc3)c2n1 | 36.2% (active)
O=NNc1nc2ccccc2n1Cc1ccccc1 | -44.2%
CC(=NNC(=S)N1CCN(C2CCCCCC2)CC1)c1ccccn1 | -39.9%
CC(C)c1nc2oc3c(NCCO)ncnc3c2c2c1COC(C)(C)C2 | 66.2% (active)
Cc1cc(C2=NNC(=Nc3ccc(S(=O)(=O)N4CCOCC4)cc3)SC2)c(C)n1C | -46.6%
Cc1ccc(C)c(-n2nnnc2Sc2nnnn2-c2ccccc2)c1 | 38.7% (active)
CCOC(=O)c1ccc(NC(=O)CSc2ccc(-c3ccccn3)nn2)cc1 | 31.3% (active)
O=C(NNC(=S)Nc1ccc(Cl)c(Cl)c1)c1ccccn1 | -74.1%
CCCc1nc2oc3c(NCC4CCCO4)ncnc3c2c2c1COC(C)(C)C2 (configuration not stated) | 28.9% (active)
N#C/C(=C(/O)CCl)c1nc2c(s1)CCc1ccccc1-2 | 46.1% (active)
O=C1C=C(Nc2ccccc2C(=O)O)c2ccccc2C1=O | 44.3% (active)

SMILES | inhibition
COP(=O)(OC)c1ccc(NCc2cc(O)ccc2O)cc1 | 53.1% (active)
O=C1C(Cl)=C(N2CCC(C(=O)O)CC2)C(=O)c2ccccc21 | 57.2% (active)
O=C1C(Cl)=C(NC(=O)c2ccccc2)C(=O)C(Cl)=C1NC(=O)c1ccccc1 | 41.4% (active)
CCc1c(C)c(C#N)c2nc3ccccc3n2c1NC | -43.3%
O=C(CNC(=O)c1ccc2c(c1)OCCO2)N/N=C/c1ccc(O)cc1O | 18.4% (active)
Nc1nc(N2CCN(c3ccccn3)CC2)nc2ccccc12 | -44.1%
Cc1ccc(N=c2ssnc2Cl)cc1 | -43.7%
Cc1cc2cc(CCNC(=O)c3ccc(S(=O)(=O)N4CCOCC4)cc3)c(=O)[nH]c2cc1C | 45% (active)
COc1ccc(-n2c(C)cc(C(=O)CCl)c2C)cc1 | 34.3% (active)
Cc1cc2cc(CCNC(=O)c3ccc(S(=O)(=O)N4CCCC4)cc3)c(=O)[nH]c2cc1C | 53.2% (active)
Cc1ccc2oc(=O)c3cnn(CC(=O)N4CCCCCC4)c3c2c1 | -63.5%
Cc1ccc(SC2=C(Sc3ccc(C)cc3)C(=O)c3ccccc3C2=O)cc1 | 69% (active)
O=C(O)c1ccc(N=Cc2c(O)ccc3ccccc23)cc1 | 43% (active)
CC(=O)/C(=N\Nc1ccc(Cl)cc1Cl)Sc1cccc2cccnc12 | -44.8%
CCCCC(=O)NC(c1ccc(N(CC)CC)cc1)c1ccc2cccnc2c1O (configuration not stated) | -59.3%
COc1ccc(NC(=O)CSc2ccc(-c3ccco3)nn2)c(OC)c1 | 70.8% (active)
CCCc1nc2oc3c(NCCOCCO)ncnc3c2c2c1COC(C)(C)C2 | 41.7% (active)
COC(=O)Cn1c2ccc(F)cc2c2nc(C)sc21 | -90.4%
